Test results taken from PubChem BioAssay (NCI).
Where “and” joins values, the source holds several entries; their conditions need not be identical. Identical values can stand only once. Compounds without any hit were thinned out: in the full panel of roughly 83,000, 20% have a hit.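 Growth was measured after 48 h exposure to one concentration of compound in 96-well plates. Values under 10 count as active.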 Calls of active or inactive are those of the source.

system: MDA-MB-435 melanoma; test: NCI-60 one-dose screen, 48 h (100 = growth as untreated, 0 = no growth, -100 = all killed); settings: 10 µM
Method: Growth inhibition of the MDA-MB-435 human Melanoma tumor cell line is measured as a screen for anti-cancer activity. Cells are grown in 96 well plates and exposed to the test compound for 48 hours. Compounds are tested at a single concentration, which is 10^-5 M for most compounds. The reported endpoint is percent growth (GI% or GIPRCNT), where numbers from 0 - 100% represent growth inhibition, and numbers from -100% - 0 represent cell death. For example, a value of 40 represents 60% growth inhibition. A value of 0 means no net growth occurred over the course of the experiment. A value of -40 indicates 40% of cells at the beginning of the experiment died by the end of the experiment. A value of -100 means all cells are dead at the end of the experiment.
NCI-60 Human Tumor Cell Lines Screen was performed using the standard one-dose NCI protocol, which is described in more detail at https://dtp.cancer.gov/discovery_development/nci-60/default.htm.
Compounds with GIPRCNT values below 10 were considered active. Activity score was based on GIPRCNT using the following formula: […]
Score is 0 for GIPRCNT values of 100 or above, 50 for GIPRCNT values of 0, and 100 for GIPRCNT values of -100.

SMILES	growth
S=c1nc[nH]c2nc[nH]c12	15.3% (inactive)

same assay, conditions: 10 µM unless noted

SMILES	growth
COCCNC(C)=O	105% (inactive)
CN1C2C=CC(=O)C1C1C(=O)N(c3ccccc3)C(=O)C12 (stereo not given)	80.5% (inactive)
O=[N+]([O-])c1cccc(N=Cc2ccccc2)c1	109% (inactive)
CCCCCCC(C)CC1=C(O)c2ccccc2C(=O)C1=O (stereo not given)	42.7% (inactive)
CCCCC/C(C)=N\NC(N)=S	84.4% (inactive)
COc1ccc(COC=O)cc1	113% (inactive)
O=C(c1ccncc1)c1c(Cc2ccccc2)ccc2ccccc12	83.2% (inactive)
CCN(CC)CCNC(=O)c1ccc(NCN2C(=O)NC(c3ccccc3)(c3ccccc3)C2=O)cc1	94.6% (inactive) and 103% (inactive)
CC(C)(C)OC(=O)CC1(O)CCCCC1	102% (inactive)
COc1ccc(CCNC(=S)NN)cc1OC	111% (inactive)
Cc1cnc(N)s1	104% (inactive)
CCOCCC(=O)O	108% (inactive)
Cc1cc(=NO)cc(C)n1O	106% (inactive)
CNc1ccc(Cl)cc1S(=O)(=O)c1ccccc1[N+](=O)[O-]	49.6% (inactive) and 6.48% (active)
CCC(=O)Oc1ccc(OCc2ccccc2)cc1	96.9% (inactive) and 82.1% (inactive)
CCCCNC(=O)c1ccccc1C	97.9% (inactive)
O=C(NC(=O)c1ccc(F)c(Cl)c1)NC1CC1	114% (inactive) and 102% (inactive)
CC1(C)OC(=O)C(=Cc2ccc(C#N)cc2)C(=O)O1	108% (inactive) and 105% (inactive)
COc1ccc2oc3c(ccc[n+]3C)c(=O)c2c1	105% (inactive)

SMILES	growth
O=C1c2ccccc2C(c2ccccc2)C1c1ccccc1 (stereo not given)	95.9% (inactive)
Nc1c(Cl)cc2c(c1Br)C(=O)c1ccccc1C2=O	105% (inactive)
CC(C)(C)OC(=O)NCCc1ccc(N)cc1	101% (inactive)
COc1ccc(CCl)c(C)c1OC	108% (inactive)
O=C1c2cccnc2-c2ncccc21	103% [100 µM] (inactive)
CC(C)(C(=O)c1cccnc1)c1cccnc1	98.6% (inactive) and 122% (inactive)
Cc1ccc(N)cc1S(=O)(=O)O	115% (inactive) and 109% (inactive)
Cc1c(Cl)c(C)c(Cc2c(C)c(Cl)c(C)c(Cl)c2O)c(O)c1Cl	7.62% (active)
COc1ccc(-n2[nH]c3c(cnc4ccccc43)c2=O)cc1	94.7% (inactive) and 97.3% (inactive)
OCc1ccccc1F	97.6% (inactive)
CC(=O)c1cc2ccccc2o1	109% (inactive)
CS(=O)(=O)OCC1NC(=O)C(COS(C)(=O)=O)NC1=O (stereo not given)	107% (inactive) and 90.7% (inactive)
O=C1C=CC(n2cc(F)c(=O)[nH]c2=O)O1 (stereo not given)	46.4% (inactive)
CN(C)C(=N)N=C(N)N	109% (inactive) and 124% (inactive)
Cc1onc(-c2c(F)cccc2Cl)c1-c1ncc(-c2ccc(Cl)cc2)o1	46.8% (inactive) and 37.7% (inactive)
Cc1nc2c(=O)[nH]c(=S)[nH]c2[nH]c1=O	107% (inactive) and 102% (inactive)
NNc1ncnc2cccc(Cl)c12	115% (inactive)
O=C(O)c1c2c(nc3ccccc13)Cc1ccccc1-2	112% (inactive) and 96.6% (inactive)
COc1cc(NCCCCCNC(C)C)c2ncccc2c1	97.8% (inactive) and 106% (inactive)

same assay, conditions: 50 µM

SMILES	growth
S=c1nc[nH]c2nc[nH]c12	13.8% (inactive)
